Reference: PubChem BioAssay (NCATS)
Inconclusive results are not listed. Active and inactive are the calls of the source. Calls come from the whole dose curve; as a rule, active = well fitted inhibition curve with a large enough effect; inconclusive = small, poorly fitted or top-dose-only effect; inactive = flat fitted curve, though single readings scatter.

Target: Phospholipid hydroperoxide glutathione peroxidase GPX4 (Homo sapiens) (UniProt P36969)
Assay: Primary qHTS Assay for Inhibitors of Recombinant Selenoprotein Glutathione Peroxidase 4 (GPX4) (AID 1845192); note: nearly all actives have a fitted effect of over 65% in size; for activity change, negative = inhibition: % is set by controls: 0 for no effect and ±100 for the full control effect
Conditions: recombinant GPX4, GR-coupled NADPH fluorescence, 15 min; series mostly up to 27.8 µM; activity change, negative = inhibition: at the top concentration
Method in brief: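 Steps: GPX4 plus compound, 30 min RT; add GR/GSH/NADPH master mix; start with cumene hydroperoxide; read 340/450 nm fluorescence at 0 and 15 min. Finals were 200 nM GPX4, 1 mM GSH, 0.5 mM CHP, 0.5 mM NADPH, 100 nM GR.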

Chain of Phospholipid hydroperoxide glutathione peroxidase GPX4 (Homo sapiens) (P36969 whole entry, looked up): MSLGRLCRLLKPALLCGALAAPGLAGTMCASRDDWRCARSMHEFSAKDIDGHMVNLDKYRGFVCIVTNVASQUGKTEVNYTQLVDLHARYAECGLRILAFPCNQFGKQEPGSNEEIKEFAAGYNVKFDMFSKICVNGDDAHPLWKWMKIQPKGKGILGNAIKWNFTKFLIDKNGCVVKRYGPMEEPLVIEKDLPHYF

| SMILES | activity change, negative = inhibition | outcome |
| --- | --- | --- |
| CC1(C)C[C@@H]2[C@H](C1)[C@@]1(C)C[C@]13C(O)OC[C@]3(O)[C@H]2O (some centres not stated) | -3.29% [at 50 µM] (inactive) | – |
| CC/C=C/C=C/C1(C)OC(CC(CO)OC)=CC1=O (configuration not stated) | 1.71% [at 50 µM] (inactive) | – |
| COc1cc(C)c(C(=O)O[C@@H]2[C@H](O)[C@@H](CO)O[C@H]2n2ccc(=O)[nH]c2=O)c(OC)c1 | – | inactive |
| CO[C@H]1c2cc(C(C)C)c(O)c(O)c2[C@@]23CCCC(C)(C)C2[C@@H]1OC3=O (some centres not stated) | -6.48% (inactive) | – |
| C=C1CC/C=C(/C(=O)O)CCC2C1CC2(C)C (configuration not stated) | – | inactive [at 50 µM] |
| COC(=O)C1=COC(OC2OC(CO)C(O)C(O)C2O)C2C(COC(=O)/C=C/c3ccc(O)c(O)c3)C(O)C(O)C12 (configuration not stated) | 4.85% [at 15.3 µM] (inactive) | – |
| C=C1CCC2[C@@](C)(C(=O)O)CCC[C@@]2(C)[C@@H]1CCc1ccoc1 (some centres not stated) | -11.7% (inactive) | – |
| COCCN1CCC(C(=O)NO)(S(=O)(=O)c2ccc(Oc3ccc(OC(F)(F)F)cc3)cc2)CC1 | -7.24% [at 50 µM] (inactive) | – |

Target: Luciferin 4-monooxygenase (Photinus pyralis) (UniProt P08659)
Assay: Primary firefly luciferase (FLuc) qHTS assay for identification of artifact compounds. (AID 1845220); note: nearly all actives have a fitted effect of over 60% in size;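 for activity change, negative = inhibition: plate controls were DMSO vehicle for no effect and no enzyme for full effect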
Conditions: purified firefly luciferase, luminescence, 5 min; series mostly up to 54.1 µM; activity change, negative = inhibition: at the top concentration
Method in brief: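 Enzymatic FLuc inhibition assay: compounds pre-exposed to luciferin/ATP (10 uM each) for 15 min, then purified P. pyralis enzyme at 10 nM added. Read-out: luminescence at 5 min.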

| SMILES | outcome | activity change, negative = inhibition |
| --- | --- | --- |
| CC(C)=CC1C[C@](C)(O)[C@@H]2[C@H]3CCC4[C@@]5(C)CC[C@H](O[C@@H]6OC[C@H](O)[C@H](O[C@@H]7O[C@H](CO[C@@H]8O[C@H](CO)[C@@H](O)[C@H](O)[C@H]8O)[C@@H](O)[C@H](O)[C@H]7O)[C@H]6O[C@@H]6O[C@@H](C)[C@H](O)[C@@H](O)[C@H]6O)C(C)(C)[C@@H]5CC[C@@]4(C)[C@@]34CO[C@@]2(C4)O1 (some centres not stated) | inactive [at 11.6 µM] | – |
| CC(=O)c1[nH]cc(CCC(=O)O)c1CC(=O)O | – | 3.92% (inactive) |
| CN1C(=O)N(c2cc(Cl)cc(Cl)c2)C(=O)[C@@]1(C)Cc1ccc(Br)cc1 | inactive | – |
| CC(=O)OC1C(O)C(C)(O)C(/C=C/C(=O)O)C2(C)CCCC(C)(C)C12 (configuration not stated) | inactive | – |
| CNc1nc(C)nc(N[C@H]2CCC[C@@H](C(=O)NCc3ccc(C#N)cc3C(F)(F)F)C2)n1 | inactive | – |
| CC1=C2CC(=O)C(C)CC/C=C(\C)CC2(O)OC1=O (configuration not stated) | – | 3.11% (inactive) |
| CC(NC(=O)c1ccccc1N)C(=O)O (configuration not stated) | – | -1.56% (inactive) |
| C/C(=C\CCC(C)C1CC(O)C2(C)C3CCC4C(C)(C)C(OC5OCC(O)C(O)C5O)CCC45CC35CC(O)C12C)C(=O)O (configuration not stated) | – | 0.949% [at 25.7 µM] (inactive) |
| COc1c(C)c(OCC=C(C)C)cc2c1CNC2=O | – | 3.9% (inactive) |
| CC(C)/C=C1/NC(=O)C(C(C)C)n2c1nc1c(O)cccc1c2=O (configuration not stated) | inactive | – |
| N[C@@H](CCNCc1ccc(Cl)cc1)C(=O)N1CCCCC1 | inactive | – |
| CC(=O)OC12CC(C)C(O)C1/C=C(/COC1OC(CO)C(O)C(O)C1O)CCC1C(/C=C(\C)C2=O)C1(C)C (configuration not stated) | – | -1.51% [at 25.7 µM] (inactive) |
| OC[C@@]1(O)CO[C@H](OC[C@H]2O[C@@H](OC(CCCCc3ccc(O)cc3)CCc3ccc(O)cc3)[C@H](O)[C@@H](O)[C@@H]2O)[C@@H]1O (some centres not stated) | – | 3.88% [at 25.7 µM] (inactive) |
| C/C(=C/CO)CC[C@H]1[C@]2(C)C[C@H](O)CC(C)(C)[C@H]2CC[C@]1(C)O | – | 3% (inactive) |
| C=C1C2(C)CC3C4(C)OC(C5OC56C4=CC(=O)OC6(C)C)C3(C)C13C(=O)OC(C)C3(O)C2=O (configuration not stated) | – | 1.04% [at 25.7 µM] (inactive) |
| C=C(C)[C@@H]1CC[C@]2(C(=O)O)CC[C@]3(C)[C@H](CCC4[C@@]5(C)CCC(=O)C(C)(C)C5C(O)C[C@]43C)C12 (some centres not stated) | inactive [at 25.7 µM] | – |
| NC(=O)c1ccc(F)c2c1C[C@@H](N(C1CCC1)C1CCC1)CO2 | inactive | – |
| CC1(C)C=Cc2c(ccc3c2[N+]([O-])=C2C3(O)CC34NC(=O)C5(CCCN5C3=O)CC4C2(C)C)O1 (configuration not stated) | inactive [at 25.7 µM] | – |
| CC1(C(=O)O)CCCC2(C)C3CC4C5CC3(CCC12)CC45C (configuration not stated) | – | 0.123% (inactive) |
| C[C@@H]1O[C@@H](O[C@H]2[C@@H]3C=CO[C@@H](O[C@@H]4O[C@H](CO)[C@@H](O)[C@H](O)[C@H]4O)[C@@H]3[C@@]3(CO)O[C@@H]23)[C@H](O)[C@H](OC(=O)/C=C/c2ccc(O)c(O)c2)[C@H]1O | inactive [at 25.7 µM] | – |
| O=C(Cn1c2ccccc2c2nc3n(c(=O)c21)CCS3)N1CCCC1 | inactive | – |
| CC12CC(c3ccoc3)OC(=O)C1CCC1(C)C2CCC(O)C1(C)O (configuration not stated) | – | 3.8% (inactive) |
| CC1CC(O)/C=C/C(O)/C=C\C(=O)O1 (configuration not stated) | – | 3.95% [at 86.2 µM] (inactive) |
| C[C@@H]1O[C@@H](O[C@H]2[C@H](O[C@H]3[C@H](O[C@H]4CC[C@@]5(C)C(CC[C@]6(C)C5CC=C5[C@@H]7CC(C)(C)C[C@@H](O)[C@]7(C)CC[C@]56C)[C@@]4(C)CO)O[C@H](C(=O)O)[C@@H](O)[C@@H]3O)O[C@H](CO)[C@H](O)[C@@H]2O)[C@H](O)[C@H](O)[C@H]1O (some centres not stated) | – | 0.671% [at 11.6 µM] (inactive) |
